hcDAF-12 act: H. contortus DAF-12 activation, primary screen; hit rate 1.4% among 370,000; HEK293 hcDAF-12 lit1-tk-luc reporter, luminescence; 0% DMSO, 100% Δ7-dafachronic acid; activation, % at 6.8 µM;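 active means activation above the mean of all tested compounds plus 3 SD, cut at about 5.5% in these data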
hgDAF-12 ag: activates the H. glycines DAF-12 receptor ligand-binding domain. HEK293 GAL4-hgDAF12 UAS-luciferase reporter, agonist luminescence; normalized to butyrate control. activation, % at 6.8 µM. hit rate 1.8% among 370,000. AID 687014;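 active means activation above a cutoff set at the mean of all screened compounds plus 3 SD, cut at about 10% in these data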
DAX1 inh-1: DAX1 (NR0B1) inhibition, primary screen; HEK293T StAR-luciferase reporter, SF-1/DAX-1 repression relief; inhibition, % at 6.8 µM; hit rate 1.1% among 370,000; AID 652010;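 active means inhibition above the mean over all tested compounds plus 3 SD, cut at about 3.6% in these data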;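 further: higher inhibition means more luminescence from relief of DAX-1 repression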
ssDAF12 agonist: activators of S. stercoralis DAF-12 nuclear receptor | HEK293 ssDAF-12/GRIP1 lit1-tk-luc reporter, luminescence; % of 3 µM dafachronic acid response | activation, % at 6.8 µM | hit rate 1% among 370,000 | AID 652126;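 active means activation above the mean over all tested compounds plus 3 SD, cut at about 0.9% in these data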
DAX1 inh-2: NR0B1 (DAX1) inhibition. HEK293 Gal4-DAX1 luciferase reporter, luminescence. inhibition, % at 6.75 µM. hit rate 0.99% among 340,000;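 active means inhibition above the mean over all tested compounds plus 3 SD, cut at about 4.2% in these data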;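 further: inhibition shows as a rise in luminescence from relieved DAX1 repression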
Target sequence (P51843 207-470 limits assumed): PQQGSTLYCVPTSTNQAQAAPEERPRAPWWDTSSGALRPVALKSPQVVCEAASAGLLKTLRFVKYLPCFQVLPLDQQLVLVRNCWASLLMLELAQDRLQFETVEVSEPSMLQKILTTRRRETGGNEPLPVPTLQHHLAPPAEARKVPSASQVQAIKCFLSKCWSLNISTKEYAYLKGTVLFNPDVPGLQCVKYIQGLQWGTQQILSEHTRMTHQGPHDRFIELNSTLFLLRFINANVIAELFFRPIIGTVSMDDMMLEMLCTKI
Of the large screens only hits and unclear results are named; the others gave an inactive call. Shown are actives, neighbours in structure and some others; about 4.1% of the full set was active somewhere.

COc1ccc(C)cc1N(CC(=O)N1CCCC1)S(C)(=O)=O	none
N/C(=N\OC(=O)c1ccccc1Br)c1ccc([N+](=O)[O-])cc1	hcDAF-12 act 6.1
COc1ccc(Nc2nc(N)nc(CSC(=S)N3CCN(C)CC3)n2)cc1	ssDAF12 agonist 5.4
CCOC(=O)[C@@]12CCCC=C1N(CCc1ccc(Cl)cc1)C(=O)[C@H]2CC(=O)NCCc1ccccc1OC	none (no result: DAX1 inh-2)
O=C1N=c2ccccc2=C1c1sc(=S)n(NC(=O)c2cccc(O)c2)c1O	none
CCC1(c2ccc(F)cc2)NC(=O)N(CC(=O)Nc2ccc3c(c2)OCCO3)C1=O (centres undefined)	none
COc1ccccc1N/C=C(\C#N)c1nc2ccccc2[nH]1	ssDAF12 agonist 1.2
CC(=O)n1c2c(c3ccccc31)OC(N)=C(C#N)C2c1ccc(C(C)C)cc1 (centres undefined)	hcDAF-12 act 5.6
COc1ccc(Cn2ccc3ccc(-c4ccc5ccn(Cc6ccc(OC)cc6)c5c4)cc32)cc1	none (no result: DAX1 inh-2)
O=C(Cn1nc(C(=O)O)c2ccccc2c1=O)Nc1ccc(Br)cc1	ssDAF12 agonist 1.1
C=CCOc1nc(-c2ccccc2Cl)nc2ccccc12	ssDAF12 agonist 1.4
O=C(N/N=C/c1c[nH]c2ccccc12)C1CC1(c1ccccc1)c1ccccc1 (centres undefined)	none
CCN(CC)c1ccc(-c2nn3c(-c4ccccc4Cl)nnc3s2)cc1	none (no result: DAX1 inh-2)
CC(C)(C)c1ccc(-c2nnc(SCC(=O)Nc3ccc(S(=O)(=O)Nc4nccs4)cc3)n2Cc2ccco2)cc1	none (no result: DAX1 inh-2)
Cc1nccn1CC(=O)N/N=C/c1ccccc1O	none
Clc1ccc2nc(-c3cccc(Br)c3)c(Cc3ccccc3)n2c1	none (no result: DAX1 inh-2)
Nc1nc2ccccc2cc1-c1cccs1	DAX1 inh-2 5.4
C[C@H]1CN([C@@H](C)CO)C(=O)CCCn2cc(nn2)CO[C@@H]1CN(C)C(=O)NC1CCCCC1	DAX1 inh-1 4.1 (no result: DAX1 inh-2)
O=S1(=O)N[C@H](Cc2ccccc2)COc2cccc(N3CCC[C@H]3CO)c21	none (no result: DAX1 inh-2)
C=CCCC1CN(Cc2ccc(OC)cc2)S(=O)(=O)c2c(Oc3cc(C)c(C)c(C)c3)cccc2O1 (centres undefined)	none (no result: DAX1 inh-2)
O=c1oc(-c2ccc(O)c(O)c2)cc2cccc(O)c12	hcDAF-12 act 6.9, ssDAF12 agonist 2.6
CSCc1ccc(C(=O)NCCSc2ccc(Br)cc2)cc1	DAX1 inh-1 4.1
COC(=O)C1CN(CCO)CCS(=O)(=O)N1Cc1cn(Cc2ccc(C)cc2)nn1 (centres undefined)	none (no result: DAX1 inh-2)
COc1ccc(C(=O)CC(=O)c2ccc(C(C)(C)C)cc2)cc1	none
COC(=O)C(NC(C)=O)(Nc1ccc(C)cn1)C(F)(F)F (centres undefined)	DAX1 inh-2 4.2
O=C(O)c1cccc2c1C(=O)c1cc([N+](=O)[O-])cc([N+](=O)[O-])c1-2	ssDAF12 agonist 0.9
O=C(CCN1C(=O)S/C(=C\c2ccccc2)C1=O)N1CCCCC1	none
CC(=O)Nc1ccc(C(=O)Nc2nc(-c3ccccn3)cs2)cc1	none
Cc1cccc(NC(=O)c2ccc3c(c2)OCCO3)n1	none (no result: hcDAF-12 act, hgDAF-12 ag, DAX1 inh-1, ssDAF12 agonist)
CCOC(=O)c1c(C)[nH]c(C2=NNC(=Nc3ccccc3OC)SC2)c1C	hcDAF-12 act 6.0
COc1cccc(Cn2cc(COC(=O)N3CCOCC3)nn2)c1	none (no result: DAX1 inh-2)
COc1cc(C(C[N+](=O)[O-])c2c(C)cc3ccccn23)ccc1O (centres undefined)	DAX1 inh-2 4.4
c1csc(-c2ccc3ccccc3n2)c1	none
O=C(NC1CCCCC1)Oc1ccccc1	DAX1 inh-2 6.9
O=C1C[C@@H](c2ccccc2)N=C2N(CC3CC3)C/C(=C/c3ccccc3)N12	none (no result: DAX1 inh-2)
Cc1cccn2cc(-c3ccccc3)nc12	hgDAF-12 ag 13, ssDAF12 agonist 1.1
C=CCN(CC#Cc1ccccc1)CC=C	none (no result: DAX1 inh-2)
COC(=O)c1sc2nc(CSc3nc4ccc(C)cc4[nH]3)[nH]c(=O)c2c1C	hcDAF-12 act 6.1
Cc1ccccc1OCC(=O)Nc1ccc2c(c1)OCCO2	hgDAF-12 ag 13, DAX1 inh-2 8.2
Cc1ccc(S(=O)(=O)N2C[C@H]3[C@H]4C(=O)N(c5ccccc5)C(=O)[C@H]4CC(=O)[C@H]3[C@@H]2c2cccc3ccccc23)cc1	DAX1 inh-1 4.3 (no result: DAX1 inh-2)
CCCCc1nn2c(N)c(/C=C3\C=Nc4ccccc43)c(=O)nc2s1	ssDAF12 agonist 2.7
COc1ccc(Cn2ccc3ccc(-c4ccc5ccn(Cc6ccccc6F)c5c4)cc32)cc1	none (no result: DAX1 inh-2)
O=C(NCCCn1ccnc1)c1cc2cc([N+](=O)[O-])ccc2oc1=O	DAX1 inh-2 4.2
Cc1cccc(C(=O)OCC(=O)N2CCCCCC2)c1O	DAX1 inh-2 4.5
CC(C)(C)NC(=O)C(c1cccnc1)N(C(=O)c1cccs1)c1ccc(C(C)(C)C)cc1 (centres undefined)	none (no result: DAX1 inh-1, DAX1 inh-2)
O=C1CCCC2=C1C(c1ccc(OS(=O)(=O)c3ccc(Cl)cc3)cc1)C1=C(CCCC1=O)O2	DAX1 inh-2 7.2
Cc1ccc2nc(-c3ccc(C#N)cc3)c(Cc3ccccc3)n2c1	hgDAF-12 ag 11.3 (no result: DAX1 inh-2)
O=C(COC(=O)c1ccccc1O)Nc1ccc2ccccc2c1	none
CCCCCCn1cc(CN2CC(N(C)CC)CS2(=O)=O)nn1 (centres undefined)	DAX1 inh-1 3.7 (no result: DAX1 inh-2)
COc1ccc(-c2noc(CCC(=O)N3CCN(c4cccc(OC)c4)CC3)n2)cc1	none
CCc1cc2c(=O)c(-c3cnn(-c4ccccc4)c3)c(C)oc2cc1OCC(=O)Nc1cccc(C)c1	none
Cc1ccc(/C=C(/NC(=O)c2ccccc2)C(=O)NC(Cc2c[nH]c3ccccc23)C(=O)O)cc1 (centres undefined)	none
O=C(Nc1cccc(Cl)c1)c1csc([C@H]2C[C@H](O)[C@@H](CO)O2)n1	hgDAF-12 ag 10.6 (no result: DAX1 inh-2)
Cc1cccc(C)c1NC(=O)C(c1cccc([N+](=O)[O-])c1)N(C)C(=O)c1ccccn1 (centres undefined)	ssDAF12 agonist 1.0
COC(CNC(=O)[C@H](Cc1ccccc1)NC1(C(=O)NC2CCCCC2)CCC1)OC	none (no result: DAX1 inh-1, DAX1 inh-2)
Cc1ccnc(NC(=O)C2CC(=O)N(Cc3ccccc3)C2)c1 (centres undefined)	DAX1 inh-1 4.3
O=C(c1ccc(CSc2nc3ccncc3[nH]2)cc1)N1CCN(c2cccc(Cl)c2)CC1	none
COCCNC(=O)Cn1nc(-c2ccccc2)c2ccccc2c1=O	none
Cc1ccc(NC(=O)NCC2CCN(Cc3cccc(Cl)c3)CC2)cc1Cl	ssDAF12 agonist 1.7
Cc1ccc(NC(=O)CCCC(=O)O)c(-c2nc3ccccc3[nH]c2=O)c1	ssDAF12 agonist 0.9
Clc1ccc(NC2(c3nnnn3C3CCCCC3)CCCCC2)cc1	DAX1 inh-2 4.7
O=C(NCc1ccc2c(c1)OCO2)c1ccc2c(=O)n(C3CCCC3)c(=O)[nH]c2c1	DAX1 inh-2 4.9
CCOC(=O)c1cnc(SCc2ccc(C)cc2)nc1N	none
COC(=O)[C@]12C[C@H](CC(=O)N3CCCCC3)C(=O)N(Cc3ccco3)C1=C[C@H](C(C)(C)C)O[C@@H]2C	none (no result: DAX1 inh-2)
